# Data: the supplement of paper PMC7366291
# Where a name gives a salt, the structure may show the parent alone. ± gives the standard deviation of the averaged measurements.
# Test system: Danio rerio Tg(wt1b:EGFP) embryo, pronephros
# Assay: pronephric angle neck segment to proximal convoluted tubule (mean of left and right), fold change vs DMSO control; higher = larger pronephric angle
# Settings: 25 µM; exposure: 24-48 hpf
# Summary of the method: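 In HEPES-buffered E3 with 0.003% PTU and 0.5% DMSO, dechorionated Tg(wt1b:EGFP) zebrafish embryos were exposed to 25 μM compound from 24 to 48 hpf at 28.5°C. Pronephroi were then imaged dorsally at 470 nm in 10 z-slices, in 96-well plates filled with agarose. On maximum projections, a Fiji macro turned 16 manually placed reference points into distances and angles, and values more than 2 SD from the feature mean were excluded. Features are fold changes relative to the mean of DMSO-treated embryos from the same day.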
row,SMILES,pronephric angle neck segment
1,NCCc1c[nH]cn1 [Histamine dihydrochloride],1.03 ± 0.03
2,CC1=C(/C=C/C(C)=C/C=C/C(C)=C\C(=O)O)C(C)(C)CCC1 [Isotretinoin],1.69 ± 0.022
3,COc1cc(C(=O)NC2CCCNC2)cc(OC)c1OC (stereo unspecified) [Troxipide],0.953 ± 0.027
4,C[C@]12C=CC(=O)C=C1CC[C@@H]1[C@@H]2[C@@H](O)C[C@@]2(C)[C@H]1CC[C@]2(O)C(=O)CO [Prednisolone],1.04 ± 0.02
5,CCCc1cc(C(N)=S)ccn1 [Prothionamide],1.007 ± 0.0083
6,CC(C)OC(=O)CCC/C=C\C[C@@H]1[C@@H](CC[C@@H](O)CCc2ccccc2)[C@H](O)C[C@@H]1O [Latanoprost],1.02 ± 0.013
